Assay results from PubChem BioAssay (NCATS).
Records with an inconclusive call do not appear. Where a call stands in place of a potency, no number is given. The source made the active and inactive calls. The call rests on the fitted dose curve; in most records, active means well fitted curve in the direction sought with a large enough effect; inconclusive means small, poorly fitted or top-dose-only effect, or another doubt; inactive means no such curve, though single readings can be large; an effect the other way counts as inactive or inconclusive.

Tests used:
[1] = Cell Viability - LYMP2-007 (AID 979);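 further: cells exposed to compound for 24 h before reading; nearly all actives have a fitted effect of over 60% in size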; further: potency means the concentration at half of the fitted maximal effect
Procedure, shortened: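 qHTS cytotoxicity: 2500 cells/well, 5 hr 37 C settle, compound 24 hr 37 C, CellTiter-Glo 30 min RT, luminescence. Decrease in ATP = toxicity. AC50 by standard Hill equation; tetraoctylammonium bromide positive control.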

[2] = Cell Viability - LYMP2-008 (AID 980); further: nearly all actives have a fitted effect of over 60% in size; further: potency means the concentration at half of the fitted maximal effect
Procedure, shortened: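 Luminescent ATP read-out (CellTiter-Glo, 30 min RT) after 24 hr compound exposure at 37 C of human lymphoblastoid cells in complete medium. Decrease in ATP taken as cytotoxicity; AC50 derived by standard Hill fit of qHTS concentration-response data.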

[3] = Cell Viability - LYMP2-010 (AID 981);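 further: cells exposed to compound for 24 hours at 37 °C; nearly all actives have a fitted effect of over 55% in size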; further: potency means the concentration at half of the fitted maximal effect
Procedure, shortened: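 qHTS cytotoxicity, 1536-well: 2500 cells/well, 5 hr settle, 24 hr compound at 37 C, CellTiter-Glo 30 min RT, luminescence read. Decrease in ATP = toxicity; AC50 via standard Hill equation. Positive control tetraoctylammonium bromide.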

[4] = Cell Viability - LYMP2-012 (AID 982);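 further: cellular ATP by luciferase luminescence where a drop means cytotoxicity; cells exposed to compound for one day before reading; nearly all actives have a fitted effect of over 55% in size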; further: potency means the concentration at half of the fitted maximal effect
[5] = Cell Viability - LYMP2-014 (AID 983); further: nearly all actives have a fitted effect of over 50% in size; further: potency means the concentration at half of the fitted maximal effect
Procedure, shortened: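 2500 cells/well, 5 hr 37 C; cpd 24 hr 37 C, complete medium; CellTiter-Glo 30 min RT, luminescence; ATP loss = toxicity; AC50 via Hill eqn; tetraoctylammonium bromide positive control.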

[6] = Cell Viability - LYMP2-016 (AID 984);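 further: cells exposed to compound for 24 hours at 37 °C; nearly all actives have a fitted effect of over 55% in size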; further: potency means the concentration at half of the fitted maximal effect
Procedure, shortened: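 Acute toxicity in a Coriell human lymphoblastoid line is scored as loss of intracellular ATP over 24 h of treatment in complete medium. CellTiter-Glo signal is fitted across concentrations with the Hill equation to give AC50.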

[7] = Cell Viability - LYMP2-020 (AID 986); further: nearly all actives have a fitted effect of over 55% in size; further: potency means the concentration at half of the fitted maximal effect
Procedure, shortened: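 qHTS, 2500 cells/well; 5 hr then 24 hr compound exposure, 37 C; CellTiter-Glo luminescence after 30 min RT; ATP decrease taken as cytotoxicity; AC50 via Hill equation; tetraoctylammonium bromide positive control.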

[8] = Cell Viability - LYMP2-022 (AID 987); further: nearly all actives have a fitted effect of over 55% in size; further: potency means the concentration at half of the fitted maximal effect
Procedure, shortened: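 Luminescent ATP read-out (CellTiter-Glo, 30 min, RT) after 24 hr, 37 C compound exposure of 2500 human lymphoblastoid cells/well in complete medium. Cytotoxicity taken as concentration-dependent ATP loss; AC50 from standard Hill equation.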

[9] = Cell Viability - LYMP2-024 (AID 988); further: nearly all actives have a fitted effect of over 60% in size; further: potency means the concentration at half of the fitted maximal effect
Procedure, shortened: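 ATP-based luminescence (CellTiter-Glo, 30 min RT) after 24 h compound exposure at 37 C of 2500 lymphoblastoid cells/well; decrease in ATP taken as cytotoxicity. qHTS concentration-response fitted to standard Hill equation for AC50.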

[10] = target: Alpha-galactosidase A (Homo sapiens) (UniProt P06280); assay: Counterscreen for Glucocerebrosidase Inhibitors: qHTS Assay for Human alpha-Galactosidase at pH 4.5 (AID 992)
Chain of Alpha-galactosidase A (Homo sapiens) (P06280 whole entry, looked up): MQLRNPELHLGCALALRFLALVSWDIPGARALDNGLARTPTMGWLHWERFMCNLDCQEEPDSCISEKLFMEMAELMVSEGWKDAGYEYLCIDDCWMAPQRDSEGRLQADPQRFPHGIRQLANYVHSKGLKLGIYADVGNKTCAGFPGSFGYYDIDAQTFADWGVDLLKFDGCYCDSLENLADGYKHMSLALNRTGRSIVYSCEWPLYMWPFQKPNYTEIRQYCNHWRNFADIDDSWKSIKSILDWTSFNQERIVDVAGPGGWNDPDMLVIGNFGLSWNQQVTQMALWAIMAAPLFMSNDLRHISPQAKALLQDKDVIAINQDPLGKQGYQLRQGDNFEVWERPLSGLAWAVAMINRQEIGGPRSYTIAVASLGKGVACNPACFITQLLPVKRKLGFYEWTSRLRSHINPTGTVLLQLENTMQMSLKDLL
Procedure, shortened: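 Steps: enzyme (2 nM final), then compound across 0.7 nM to 77 uM, then 80 uM fluorogenic galactopyranoside substrate; incubate 20 min at room temperature; quench at pH 10; measure fluorescence at 365/440 nm.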

| Compound | Potency [1] | Potency [2] | Potency [3] | Potency [4] | Potency [5] | Potency [6] | Potency [7] | Potency [8] | Potency [9] | outcome [10] |
| --- | --- | --- | --- | --- | --- | --- | --- | --- | --- | --- |
| CCCCCCCCCCCCCCCC[n+]1ccccc1 | 12.6 µM (active) | 15.8 µM (active) | 15.8 µM (active) | 12.6 µM (active) | 12.6 µM (active) | 15.8 µM (active) | 15.8 µM (active) | 12.6 µM (active) | 15.8 µM (active) |  |
| CN(C)c1cc2c(Nc3ccc4c(cnn4Cc4ccccc4)c3)ncnc2cn1 |  |  |  |  |  |  |  |  |  | inactive |
| Oc1ccccc1 | inactive | inactive | inactive | inactive | inactive | inactive | inactive | inactive | inactive |  |
| COc1ccccc1N1CCN(CCN2C(=O)CC3(CCCC3)CC2=O)CC1 |  |  |  |  |  |  |  |  |  | inactive |
| C1=CC2C3C=CC(C3)C2C1 (centres undefined) | inactive | inactive | inactive | inactive | inactive | inactive | inactive | inactive | inactive |  |
| O=C(c1ccccc1)c1ccccc1 | inactive | inactive | inactive | inactive | inactive | inactive | inactive | inactive | inactive |  |
| Cn1cnc2c(NCc3ccccc3)nc(NCCO)nc21 |  |  |  |  |  |  |  |  |  | inactive |
| Nc1ccc(O)cc1 | 31.6 µM (active) | 39.8 µM (active) | 25.1 µM (active) | 31.6 µM (active) | 39.8 µM (active) | 50.1 µM (active) | 31.6 µM (active) | 25.1 µM (active) | 25.1 µM (active) |  |
| CCCC(=O)c1cc(O)c(O)cc1O |  | inactive |  | inactive | inactive | inactive | inactive | inactive |  |  |
| CCCCC(CC)COC(=O)c1ccccc1C(=O)O (centres undefined) | inactive | inactive | inactive | inactive | inactive | inactive | inactive | inactive | inactive |  |
| CC(C)(C)c1ccc(O)c(O)c1 | 39.8 µM (active) | 50.1 µM (active) | 31.6 µM (active) | 39.8 µM (active) |  | 50.1 µM (active) | 50.1 µM (active) | 39.8 µM (active) | 25.1 µM (active) |  |
| Cc1ccc(O)cc1 | inactive | inactive | inactive | inactive | inactive | inactive | inactive | inactive | inactive |  |
| NC(N)=NCCCCN=C(N)N |  |  |  |  |  |  |  |  |  | inactive |
| CC(=O)OC/C=C(C)/C=C/C=C(C)/C=C/C1=C(C)CCCC1(C)C |  |  | 50.1 µM (active) | 50.1 µM (active) |  |  |  | 50.1 µM (active) | 39.8 µM (active) |  |
| Cc1cc(C(C)(C)C)c(O)c(C(C)(C)C)c1 | inactive | inactive | inactive | inactive | inactive | inactive | inactive | inactive | inactive |  |
| O=[N+]([O-])c1ccc(-c2nc(-c3ccc(F)cc3)c(-c3ccncc3)[nH]2)cc1 |  |  |  |  |  |  |  |  |  | inactive |
| c1ccc2occc2c1 | inactive | inactive | inactive | inactive | inactive | inactive | inactive | inactive | inactive |  |
| CC(C)N(CCC(=O)c1ccc2ccccc2c1)Cc1ccccc1 |  |  |  |  |  |  |  |  |  | inactive |
| Nc1cccc2c(N)cccc12 | inactive | inactive | inactive | inactive | inactive | inactive | inactive | inactive | inactive |  |
| O=C(NO)c1ccccc1 | inactive | inactive | inactive | inactive | inactive | inactive | inactive | inactive | inactive |  |
| OCc1c[nH]c2ccccc12 | inactive | inactive | inactive | inactive | inactive | inactive | inactive | inactive | inactive |  |
| O=C1NC(c2cccc([N+](=O)[O-])c2)=CCN1c1ccccc1O |  |  |  |  |  |  |  |  |  | inactive |
| O=C(Oc1ccccc1)c1ccccc1O | inactive | inactive | inactive | inactive | inactive | inactive | inactive | inactive | inactive |  |
| COc1cc(C=O)ccc1O | inactive | inactive | inactive | inactive | inactive | inactive | inactive | inactive | inactive |  |
| C[N+](C)(C)CCO |  |  |  |  |  |  |  |  |  | inactive |
| CC(C)(c1ccc(O)cc1)c1ccc(O)cc1 | inactive | inactive | inactive | inactive | inactive | inactive | inactive | inactive | inactive |  |
| CC(C)C(C)(C)C(C)(C)C(C)(C)S | inactive | inactive | inactive | inactive | inactive | inactive | inactive | inactive | inactive |  |
| Brc1ccc([C@H]2CN3CCSC3=N2)cc1 |  |  |  |  |  |  |  |  |  | inactive |
| Brc1ccccc1-c1ccccc1 | inactive | inactive | inactive | inactive | inactive | inactive | inactive | inactive | inactive |  |
| Nc1c2ccccc2nc2ccccc12 | 15.8 µM (active) | 12.6 µM (active) | 12.6 µM (active) | 10 µM (active) | 10 µM (active) | 10 µM (active) | 10 µM (active) | 12.6 µM (active) | 12.6 µM (active) |  |
